About 35 (0.04%) of roughly 85,000 compounds were called active.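 How the source made its calls: active means viability drop by adding the cancer drug above about 55%, with treated viability meeting a 40% cutoff (limit read from the data); inactive means the rest, inconclusive results apart.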 Shown is part of a subset that was picked to be rich in actives.
Test: MRP1 drug-resistance reversers in H69AR cells – cell-based, doxorubicin co-treatment, primary screen (AID 602);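 on differential viability (reversal): larger differential means the compound sensitizes cells more to doxorubicin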
Details: CellTiter-Glo, 72 h, at 10 µM; for differential viability (reversal): stronger effect = higher value
[1] = H69AR cells + 2 uM doxorubicin, measured here: viability with 2 uM doxorubicin, stronger effect = lower value
[2] = H69AR cells, measured here: cytotoxicity without doxorubicin

SMILES	differential viability (reversal) (H69AR cells + 2 uM doxorubicin)	viability [1]	viability [2]
O=C1CC(Sc2ncn[nH]2)C(=O)N1c1ccccc1 (stereo not given)	9.11% (inactive)	87%	96.1%
COC(=O)c1ccccc1NC(=O)CSc1nnnn1C	-8.64% (inactive)	104%	95.3%
Cn1c(SCC(=O)C(C)(C)C)nnc1-c1ccccn1	3.29% (inactive)	95%	98.3%
COC(CNC(=O)Cn1ncc2ccsc2c1=O)OC	-2.17% (inactive)	103%	101%
CCOc1ccc(Nc2nc(Cc3nnc(SCC(=O)c4ccc(C)cc4)o3)cs2)cc1	-4.34% (inactive)	92.9%	88.6%
CCOC(=O)c1ccc(COC(=O)CCc2nc(-c3ccccc3)c(-c3ccccc3)o2)cc1	-11.9% (inactive)	83.3%	71.4%
CCn1c(SCC(=O)c2ccc3ccccc3c2)nnc1-c1cccs1	5.66% (inactive)	98.1%	104%
CSc1ccccc1NC(=O)c1cc(C2CC2)on1	-6.53% (inactive)	97.2%	90.7%
Cc1ccc(NC(=S)NC(NC(=O)Cc2cccc3ccccc23)C(Cl)(Cl)Cl)cc1 (stereo not given)	0.19% (inactive)	0.8%	0.99%
CC(C)(CNC(=O)c1cc(=O)[nH]c2ccccc12)N1CCOCC1	3.32% (inactive)	97.6%	101%
O=C(CN1CCSCC1)N/N=C/c1ccc(F)cc1	8.43% (inactive)	90.1%	98.5%
O=C(NCc1ccco1)c1ccc(Cn2c(=O)c3sccc3n(Cc3ccc(F)cc3)c2=O)cc1	11.8% (inactive)	70.9%	82.7%
O=C1C2C3C=CC(C4CC34)C2C(=O)N1/N=C/c1ccc(-c2ccccc2[N+](=O)[O-])o1 (stereo not given)	16.1% (inactive)	70.3%	86.5%
O=C(CSc1nc2cccnc2n1Cc1ccccc1)N1CCc2ccccc21	10.8% (inactive)	59.3%	70.1%
COc1ccc(-c2nnc(SCC(=O)c3ccc4c(c3)OCCO4)o2)cc1	2.52% (inactive)	99.1%	102%
CCNc1nc(NC(C)C)nc(OCCOC(=O)c2ccccc2)n1	-9.76% (inactive)	93.2%	83.5%
COc1ccc(Nc2nc(=O)[nH]nc2C)cc1	-5.85% (inactive)	101%	95.5%
O=C(NC1CCCC1)C(c1ccccn1)N(C(=O)c1csnn1)C1CCCC1 (stereo not given)	0.73% (inactive)	80.5%	81.2%
COc1ccc(-n2nc(C(=O)NCC(=O)Nc3cccc(C)n3)c3ccccc3c2=O)cc1	-0.23% (inactive)	74.5%	74.2%
O=S(=O)(Cc1cc(Sc2ccccc2)nc(-c2ccccc2)n1)c1ccccc1	-7.14% (inactive)	91.4%	84.3%
Cc1cc2nnc(SCC(=O)N3CCN(c4ccccc4)CC3)n2c(N)n1	-1.47% (inactive)	65.8%	64.4%
Cc1cccc(C)c1OC(=O)CSc1nnc(-c2ccccc2)o1	9.93% (inactive)	88.5%	98.4%
CS(=O)(=O)N(Cc1ccc(Cl)cc1)c1ccc(C(=O)NCCSCc2ccco2)cc1	-17.6% (inactive)	111%	93.7%
Cc1ccc(Nc2nnc(SCc3ccccc3)s2)cc1	25.2% (inactive)	73%	98.2%
C=CCc1ccc(OCCOc2cccc(/C=N/n3cnnc3)c2)c(OC)c1	9.09% (inactive)	71.3%	80.3%

SMILES	differential viability (reversal) (H69AR cells + 2 uM doxorubicin)	viability [1]	viability [2]
CC1(C)OC(=O)N2CCc3ccccc3C21C (stereo not given)	3.59% (inactive)	88%	91.6%
CCOC(=O)Cc1csc(NC(=O)CSc2nnc(-c3cccnc3)n2Cc2ccco2)n1	14.6% (inactive)	85.7%	100%
CCN(CC)C(=O)CN(c1cccc(OC)c1)S(=O)(=O)c1ccc(C)cc1	-12.4% (inactive)	94.7%	82.3%
Cc1nnc(OCC(=O)NCCC2=CCCCC2)c2ccccc12	-0.56% (inactive)	101%	101%
O=C(Nc1ccc2oc(-c3ccc4ccccc4c3)nc2c1)c1cccs1	-0.32% (inactive)	2.97%	2.65%
O=C1CSC(c2cccc(F)c2)N1c1ccc(O)cc1 (stereo not given)	12.3% (inactive)	88.2%	101%
Cc1ccc2cc(CCNC(=O)c3ccc4c(c3)OCO4)c(=O)[nH]c2c1	-5.04% (inactive)	84.9%	79.8%
O=c1[nH]c2c(c(=O)n1Cc1ccccc1)CCC2	3.8% (inactive)	94.9%	98.7%
C=CCn1c(SCC(=O)c2ccc(Br)cc2)nnc1C(C)NC(=O)Cc1ccc(OC)cc1 (stereo not given)	22.5% (inactive)	49.3%	71.8%
Cc1ccc(S(=O)(=O)N2CCN(S(=O)(=O)N3CCOCC3)CC2)cc1	3.28% (inactive)	89.8%	93.1%
CC(c1ccccn1)N(CCN(C)C)C(=S)Nc1ccccc1F (stereo not given)	16.9% (inactive)	100%	117%
CCCCNC(=O)OC(C)CNC(=O)OC (stereo not given)	-15% (inactive)	111%	95.6%
O=C(NCC1CCC(C(=O)O)CC1)OCc1ccccc1 (stereo not given)	6.33% (inactive)	92.2%	98.5%
COc1ccc(N2CCN(C(=O)CCc3nc(-c4ccc(C)cc4)no3)CC2)cc1	16.8% (inactive)	81.6%	98.4%
COc1ccc(/C(N)=N/OC(=O)Oc2ccccc2)cc1	-10.6% (inactive)	93.2%	82.6%
CC(C)NC(=O)CSc1ccccc1C(=O)NCc1ccc2c(c1)OCO2	5% (inactive)	91.7%	96.7%
COCCn1c(C)cc(C2=NNC(=Nc3ccc(F)cc3)SC2)c1C	-17.5% (inactive)	106%	88.2%
CC(C)CCOc1ccc(C(=O)C[N+]2(C)CCOCC2)cc1	16.9% (inactive)	86%	103%
Cc1ccc(F)c(NC(=O)CCc2ccccc2)c1	2.31% (inactive)	95.5%	97.8%
CC(C)CC(N=C1NC(C)(C)Cc2ccccc21)C(=O)O (stereo not given)	9.71% (inactive)	98.6%	108%
Nc1nc(C23CC4CC(CC(C4)C2)C3)cs1	-3.46% (inactive)	96.8%	93.3%
COC(=O)CNC(=O)c1ccccc1F	-4.37% (inactive)	89.6%	85.2%
CCC(O)CNc1nc(-n2nc(C)cc2C)nc2sc3c(c12)CC(C)(C)OC3 (stereo not given)	-4.15% (inactive)	48.8%	44.6%
COc1ccc(CCNS(=O)(=O)c2ccc(Cl)s2)cc1OC	13.7% (inactive)	79.3%	93%
COc1cc(OC)nc(NC(=O)CCl)n1	4.9% (inactive)	93.8%	98.7%

SMILES	differential viability (reversal) (H69AR cells + 2 uM doxorubicin)	viability [1]	viability [2]
Cc1ccc(N(CC(=O)Nc2cc(C)cc(C)c2)S(=O)(=O)c2cccc3nonc23)cc1	-3.92% (inactive)	101%	96.6%
CCC(C)NC(=O)c1cc(Cl)ccc1OC (stereo not given)	6.89% (inactive)	83.6%	90.5%
CCN(CC(=O)Nc1ccccc1OC)C(=O)Cn1cnc2ccccc2c1=O	8.46% (inactive)	84.2%	92.7%
CCOC(=O)c1cnc(SCC(=O)Nc2ccccc2C(=O)OC)nc1N	2.9% (inactive)	84.2%	87.2%
COCCCNC(=O)CN1CCN(Cc2ccccc2Cl)C1=O	11.7% (inactive)	86.8%	98.5%
CCOc1cc2[nH]c(=S)n(CCN3CCCCC3C)c(=O)c2cc1OCC (stereo not given)	3.92% (inactive)	78.5%	82.5%
Cc1ccc(S(=O)(=O)Oc2ccc(/C=N/NC(=O)c3c(Cl)cnn3C)cc2)cc1	-3.21% (inactive)	82.4%	79.2%
COC(=O)C1=C(Nc2ccc(C)cc2)C=C(C)C(C(=O)OC)C1c1ccc(F)cc1 (stereo not given)	-31.5% (inactive)	43.6%	12.1%
CCOC(=O)c1cnn(Cc2ccccc2Cl)c1N	4.58% (inactive)	91.6%	96.2%
O=C(NCc1cccnc1)Nc1ccccc1F	-0.98% (inactive)	99.8%	98.8%
O=C(CN1CCCCC1)N1c2ccccc2Sc2ccc(C(F)(F)F)cc21	-4.36% (inactive)	91.2%	86.8%
COC(=O)C1=C(Nc2ccc(OC)cc2)C=C(C)C(C(=O)OC)C1c1ccc(C)cc1 (stereo not given)	-22.3% (inactive)	77.8%	55.6%
COC(=O)CSc1snnc1-c1ccc(Cl)c(Cl)c1	8.05% (inactive)	89.3%	97.3%
O=S(=O)(NCCc1ccccc1)c1ccccc1	7.78% (inactive)	95.5%	103%
COc1ccc(C2C(C#N)=C(/N=C/N3CCOCC3)OC3=C2C(=O)CC(C)(C)C3)cc1OC (stereo not given)	12.9% (inactive)	83.8%	96.7%
Cc1ccc(C(=O)N/N=C/c2sc(=O)n(Cc3cccc(C(=O)O)c3)c2Cl)cc1	-5.62% (inactive)	92.7%	87.1%
COc1cccc(OC)c1C(=O)Nc1ccc(N2CCCCC2)cc1	15% (inactive)	90.1%	105%
Oc1ccccc1CNc1ncc(Br)cc1Br	-9.74% (inactive)	83.2%	73.5%
CCn1c(-c2ccoc2C)n[nH]c1=S	3.26% (inactive)	86.2%	89.5%
Nc1ccc(-n2nncc2-c2ccco2)cc1	59.2% (active)	39.6%	98.8%
CCOC(=O)C1=C(C)NC2=C(C(=O)CC(C)(C)C2)C1c1ccsc1 (stereo not given)	-1.33% (inactive)	85.8%	84.5%
Cn1c(=O)c2c(SCC(=O)N3CCOCC3)nc(C3CC3)nc2n(C)c1=O	-2.72% (inactive)	84.5%	81.8%
O=C(c1ccccc1Oc1ccccc1)N1CCN(c2ccc(F)cc2)CC1	4.49% (inactive)	95.8%	100%
Cc1ccc(O)c(CNc2nc3ccccc3n2C)c1	3.81% (inactive)	84.6%	88.4%
CCOc1ccc(N=Cc2c(O)n(-c3cccc(C)n3)c(=O)c3ccccc23)cc1	10.8% (inactive)	80.7%	91.4%

Reference: PubChem BioAssay AID602 (SRMLSC, 2007)
